Measured values as given in the supplement of paper PMC9694430.

Columns and labels:
Assay in all cases: thermal shift delta Tm vs DMSO control; higher = stronger stabilization (binding)
Conditions in all cases: 12.5 µM; protein concentration 2 µM
LOC_OS01G01410-cb001 = tested on: LOC_OS01G01410-cb001
How it was run: (§1)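 The melting temperature shift given here is a triplicate mean, measured against protein that received only DMSO. Melting temperatures came from Boltzmann fits of differential scanning fluorimetry data on E. coli-expressed, purified rice kinase domain constructs. Each 19.5 μl well contained 2 μM kinase, 100 mM potassium phosphate pH 7.5, 150 mM NaCl, 10% glycerol, 5 × SYPRO Orange and compound in DMSO. Plates were scanned from 25°C to 95°C at 0.05°C/s.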

LOC_OS01G02750-cb003 = tested on: LOC_OS01G02750-cb003
How it was run: as §1

LOC_OS01G10900-cb004 = tested on: LOC_OS01G10900-cb004
How it was run: as §1

LOC_OS01G13800-cb001 = tested on: LOC_OS01G13800-cb001
How it was run: as §1

LOC_OS01G14860-cb001 = tested on: LOC_OS01G14860-cb001
How it was run: as §1

LOC_OS01G21960-cb002 = tested on: LOC_OS01G21960-cb002
How it was run: as §1

LOC_OS01G39600-cb002 = tested on: LOC_OS01G39600-cb002
How it was run: as §1

LOC_OS01G48390-cb002 = tested on: LOC_OS01G48390-cb002
How it was run: as §1

LOC_OS01G51400-cb002 = tested on: LOC_OS01G51400-cb002
How it was run: as §1

LOC_OS01G52050-cb004 = tested on: T1, LOC_OS01G52050-cb004
T1 sequence (whole entry): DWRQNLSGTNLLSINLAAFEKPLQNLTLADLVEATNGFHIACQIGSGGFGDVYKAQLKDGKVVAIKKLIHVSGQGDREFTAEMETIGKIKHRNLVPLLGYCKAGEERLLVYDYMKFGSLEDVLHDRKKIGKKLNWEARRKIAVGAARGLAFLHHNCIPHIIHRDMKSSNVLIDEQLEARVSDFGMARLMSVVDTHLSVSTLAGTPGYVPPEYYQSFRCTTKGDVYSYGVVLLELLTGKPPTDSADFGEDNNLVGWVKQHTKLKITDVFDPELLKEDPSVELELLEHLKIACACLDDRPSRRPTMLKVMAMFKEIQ
How it was run: as §1

Row | SMILES | thermal shift delta Tm (LOC_OS01G01410-cb001) [°C] | thermal shift delta Tm (LOC_OS01G02750-cb003) [°C] | thermal shift delta Tm (LOC_OS01G10900-cb004) [°C] | thermal shift delta Tm (LOC_OS01G13800-cb001) [°C] | thermal shift delta Tm (LOC_OS01G14860-cb001) [°C] | thermal shift delta Tm (LOC_OS01G21960-cb002) [°C] | thermal shift delta Tm (LOC_OS01G39600-cb002) [°C] | thermal shift delta Tm (LOC_OS01G48390-cb002) [°C] | thermal shift delta Tm (LOC_OS01G51400-cb002) [°C] | thermal shift delta Tm (LOC_OS01G52050-cb004) [°C]
1 | COc1ccc(Oc2cc(NCCC(F)(F)F)c3ncc(-c4ccc(C(=O)NC5CC5)c(C)c4)n3n2)c(F)c1F | 0.28 | 1.7 | -0.65 | 0.15 | 0.68 | -0.46 | 1.84 | 0.14 | 0.75 | 1.81
2 | NC(=O)Nc1cc(-c2cccc(F)c2)sc1C(=O)N[C@H]1CCCNC1 | 0.37 | 5.35 | 0.3 | 0.24 | 0.9 | 3.38 | 0.2 | 0.65 | 0.08 | 11.6
3 | COC(=O)Nc1ccc(-c2nc(N3CCOCC3)c3cnn(C4CCN(C(=O)OC)CC4)c3n2)cc1 | 0.48 | 0.7 | 1.9 | 0.44 | 0.21 | 0.37 | -0.17 | 0.23 | -0.05 | 0.25
4 | CCCCNc1ncc(-c2ccc(CN3CCOCC3)cn2)c(NC2CCC(O)CC2)n1 (stereo not given) | 3.51 | 2.08 | 0.31 | -0.02 | 1.13 | 1.41 | 0.62 | 1.38 | 0.2 | 2.9
5 | C=CC(=O)N[C@H]1CCOC[C@H]1Nc1ncc2cc(-c3c(Cl)c(OC)cc(OC)c3Cl)ccc2n1 | 0.19 | -0.27 | 2.28 | -0.14 | 0.4 | 0.24 | -0.48 | 0.49 | -0.01 | 1.84
6 | CC(C)(C)S(=O)(=O)c1ccc2nccc(Nc3n[nH]c4ccc(F)cc34)c2c1 | 0.34 | 1.74 | 0.48 | -0.44 | 0.3 | 0.28 | 1.01 | 1.31 | 0.33 | 0.16
7 | CCc1cccc(CC)c1NC(=O)N1Cc2[nH]nc(NC(=O)c3ccc(N4CCN(C)CC4)cc3)c2C1 | 0.31 | 0.54 | 0.87 | -0.49 | 0.31 | 0.34 | 2.21 | 0.01 | 0 | 0.17
8 | CN1CCC(CNc2ccc3ncc(-c4cccc(OC(F)(F)F)c4)n3n2)CC1 [SGI-1776 free base] | 0.34 | 4.11 | 3.96 | 0.13 | 0.51 | 2.41 | 0.68 | 0.82 | 0.07 | 3.81
9 | CCN(CC)CCCC(C)Nc1nc(C)cc(Nc2ccc3nc(C)cc(N)c3c2)n1 (stereo not given) | 1.12 | 1.02 | -0.35 | -0.26 | 0.18 | 0.15 | 0.28 | 1.07 | 0.05 | 0.12
10 | CN1C(=O)[C@@H](NC(=O)c2n[nH]c(Cc3ccccc3)n2)COc2ccccc21 | 0.8 | 1.65 | 0.07 | 0.83 | 0.52 | 0.05 | 0.62 | 0.43 | 0.45 | 2.47
11 | O=C(O)[C@]1(Cc2cccc(Nc3nccs3)n2)CC[C@@H](Oc2cccc(Cl)c2F)CC1 | 1.81 | 1.68 | 3.48 | -1.25 | 5.16 | 1 | 2.55 | 3.01 | -0.7 | 13.5
12 | COc1cc(N2CCN(C)CC2)ccc1Nc1ncc2c(n1)N(C)c1ccccc1C(=O)N2 | 0.72 | 1.11 | 1.07 | -0.23 | 0.43 | 0.53 | 0.75 | 0.41 | 0.22 | -0.22
13 | Cn1c(=O)c(Oc2ccc(F)cc2F)cc2cnc(NC(CCO)CCO)nc21 | 0.37 | 0.46 | 1.21 | 0.21 | 0.44 | 0.89 | 0.22 | -0.01 | -0.14 | 0.02
14 | CC(C)(C#N)c1ccc(N2C(=O)OCc3cnc4ccc(-c5cnc6ccccc6c5)cc4c32)cc1 | 0.56 | 1.19 | 0.21 | 0.42 | 0.26 | 0.66 | 0.12 | 0.59 | 0.65 | 0.6
15 | O=C(Nc1ccccc1C(=O)NC1CCCCNC1=O)c1cc2ccccc2s1 (stereo not given) | -0.16 | 1.09 | 0.05 | 0.44 | 0.04 | 0.32 | -0.76 | -0.09 | 0.19 | -0.05
16 | O=C(/C=C/c1ccc2ccccc2n1)c1ccncc1 | 0.4 | -1.2 | 1.49 | 0.45 | 1.08 | 2.15 | -0.61 | 0.91 | 0.46 | -0.48
17 | Cc1cc(Nc2cc(N3CCN(C)CC3)nc(/C=C/c3ccccc3)n2)n[nH]1 [ENMD-2076 L-(+)-Tartaric acid] | 2.38 | 2.56 | 1.86 | -0.25 | 4.33 | 2.63 | 1.94 | 3.3 | 0.81 | 4.1
18 | CNS(=O)(=O)C[C@H]1CC[C@H](N(C)c2[nH]cnc3nccc2-3)CC1 [Oclacitinib] | 0.92 | 1.16 | 0.3 | 0.42 | 2.09 | 0.79 | 1.81 | 2.77 | 0.26 | 1.43
19 | N[C@@H]1CCCN(c2c(/C=C3\SC(=O)NC3=O)cccc2-c2ccccc2)C1 | 0.41 | 0.59 | 0.27 | -0.81 | 0.66 | 0.65 | 0.1 | 0.27 | 0 | -0.01
20 | Cn1cc(-c2ccc(F)c(C(F)(F)F)c2)nc1C1CCN(c2ncnc3[nH]ncc23)CC1 | 0.43 | 0.52 | 0.51 | 0.16 | 1.8 | 0.54 | 0.71 | 0.47 | -0.2 | 0.39
